Calls of active or inactive are those of the source. Calls follow the shape of the full dose curve.
Conditions: Ebola virus entry cell assay, ratio channel

| Structure (SMILES) | AC50 | outcome |
| --- | --- | --- |
| C[C@]12CC[C@@H]3c4ccc(O)cc4C[C@@H](CCCCCCCCCS(=O)CCCC(F)(F)C(F)(F)F)[C@H]3[C@@H]1CC[C@@H]2O (stereo not given in full) | 2 µM (active) |  |
| OCCN1CCN(CCCN2c3ccccc3Sc3ccc(C(F)(F)F)cc32)CC1 | 8.91 µM (active) |  |
| Cc1cn([C@H]2C[C@H](N=[N+]=[N-])[C@@H](CO)O2)c(=O)[nH]c1=O |  | inactive |
| CCc1nn(CCCN2CCN(c3cccc(Cl)c3)CC2)c(=O)n1CCOc1ccccc1 | 22.4 µM (active) |  |
| c1cnc2cc3c(cc2n1)C1CNCC3C1 |  | inactive |
| N[C@@H](Cc1cc(I)c(Oc2cc(I)c(O)c(I)c2)c(I)c1)C(=O)O |  | inactive |
| CO/N=C1\CN(c2nc3c(cc2F)c(=O)c(C(=O)O)cn3C2CC2)CC1CN (stereo not given) |  | inactive |
| CC(=O)O[C@]1(C(C)=O)CC[C@H]2[C@@H]3C=C(Cl)C4=CC(=O)[C@@H]5C[C@@H]5[C@]4(C)[C@H]3CC[C@@]21C |  | inactive |
| CCOC(=O)N1CCC(=C2c3ccc(Cl)cc3CCc3cccnc32)CC1 |  | inactive |
| CN1CCC[C@@H]1CCO[C@](C)(c1ccccc1)c1ccc(Cl)cc1 | 3.16 µM (active) |  |
| CS(=O)(=O)CCNCc1ccc(-c2ccc3ncnc(Nc4ccc(OCc5cccc(F)c5)c(Cl)c4)c3c2)o1 |  | inactive |
| CCOC(=O)[C@H](CCc1ccccc1)N[C@@H](C)C(=O)N1Cc2cc(OC)c(OC)cc2C[C@H]1C(=O)O |  | inactive |
| CC(C)NCC(O)c1ccc(O)c(O)c1 (stereo not given) |  | inactive |
| CC(C)NCC(O)COc1ccc(CCOCC2CC2)cc1 (stereo not given) | 15.8 µM (active) |  |
| CC(CN1c2ccccc2Sc2ccccc21)N(C)C (stereo not given) | 20 µM (active) |  |
